Consider 42 sequences from PMC7819943, “Rice protein-binding microarrays: a tool to detect cis-acting elements near promoter regions in rice”.

Over roughly 35,000 sequences, “fluorescence intensity (a.u.)” has its median near 10,000; the highest 2% begin near 52,000. This excerpt belongs to a sample that is enriched for the highest values.

For the assay, the target named is T1, OsWOX13 (Oryza sativa, UniProt Q5QMM3 1-267).
T1 sequence: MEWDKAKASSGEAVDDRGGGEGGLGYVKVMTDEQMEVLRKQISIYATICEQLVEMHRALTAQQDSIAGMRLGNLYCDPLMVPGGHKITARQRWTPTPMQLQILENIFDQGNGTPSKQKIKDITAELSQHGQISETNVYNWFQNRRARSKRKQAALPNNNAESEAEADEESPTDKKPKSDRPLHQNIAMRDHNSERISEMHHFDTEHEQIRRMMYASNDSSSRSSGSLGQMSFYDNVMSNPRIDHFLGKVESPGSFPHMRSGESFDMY
As to the kind of experiment: protein-binding microarray (RPBM); PBS, 2% BSA, 51.3 ng/ul salmon testes DNA, 50 uM zinc acetate, 200 nM TF, 25 C, 1 h; high values mean tight binding. Conditions: protein: recombinant; tags: N-terminal polyhistidine and DsRed monomer fusion (pET32a); label: CyDye5-dUTP incorporated in the synthesized complementary strand; 3' TTTTT single-stranded linker to array surface; dsDNA, one strand shown. The procedure, abridged: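 Per-feature fluorescence intensity (arbitrary units), read on an Axon 4000B scanner, is the binding signal. Transcription factors carrying an N-terminal polyhistidine tag and DsRed fusion were expressed in E. coli BL21-CodonPlus and purified on Ni–NTA. A custom Agilent array, made double-stranded by primer extension with Cy5-dUTP and blocked with 2% BSA, was incubated with 200 nM protein in PBS, 2% BSA, salmon testes DNA and 50 µM zinc acetate at 25 °C for 1 h and then washed.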
Consider “ATTGACTTGACGACCGCCATGAATTCATCTCATCTCATCTCGGAGTCACCTAGTGCAG”, for which the binding signal was 5970 fluorescence intensity (a.u.). In the case of “AGGCTAATTAACAGAGAGGGGACAATATGCAACAACGTATCGGAGTCACCTAGTGCAG” it was 24000 fluorescence intensity (a.u.); in that of “GATGAAACATATATTGACTGTAACATGTAGATTACATGATCGGAGTCACCTAGTGCAG”, 6110 fluorescence intensity (a.u.). “TTAATTAATTAATTTTCTTCCTAAACATATCCGCTAATCCCGGAGTCACCTAGTGCAG”: the binding signal is 53500 fluorescence intensity (a.u.). Regarding “ACTTAATTAACTTGGTTCTTCCTTTAATTTCTAGCTATATCGGAGTCACCTAGTGCAG”, the binding signal was 50100 fluorescence intensity (a.u.). As for “TGGTATATTAATTATTTCCTTTCCTTCCTTTCCCTTCCGACGGAGTCACCTAGTGCAG”, the binding signal is 5690 fluorescence intensity (a.u.). The value for “ATTTCTTTAATTAATTAATTAATTAACATATATATCCCTTCGGAGTCACCTAGTGCAG” was 60600 fluorescence intensity (a.u.); that for “CTTTAATTTCTTCTTCTTTTCCACATATAATAATAATATACGGAGTCACCTAGTGCAG” was 4030 fluorescence intensity (a.u.).

As to “CTTATTAACATTTAATTTGGTTTCTTCCTTAATTTGTATCCGGAGTCACCTAGTGCAG”, the binding signal was 12600 fluorescence intensity (a.u.).

For “TTCTGCTGCACCTAATTAATTAAATTTCCCCGCTATAATTCGGAGTCACCTAGTGCAG”, the binding signal is 11300 fluorescence intensity (a.u.). On to “TATAATTATTAATAATTAATTAATTATATATTAATTATTTCGGAGTCACCTAGTGCAG”, for which the binding signal is 26700 fluorescence intensity (a.u.). Turning to “TAATTAATTATAATTAATTAATCCTACTGGTGCTTTCCTTCGGAGTCACCTAGTGCAG”, the binding signal is 54300 fluorescence intensity (a.u.).

“TATCGATCGATTGATTGCTATAGCTAGGTCAAATCGATCGCGGAGTCACCTAGTGCAG”: the binding signal was 28100 fluorescence intensity (a.u.). The value for “TACCGATAATTTGTTATAGATCCCTAGACGTACATTCCTCCGGAGTCACCTAGTGCAG” was 19900 fluorescence intensity (a.u.); that for “CTTAAAACAAATGATTGTTTACGTTCCGTCAATCATGCCCCGGAGTCACCTAGTGCAG” was 21200 fluorescence intensity (a.u.). The value for “TCATCAGTTAATTAATACATGCATATTATATTATATAGGGCGGAGTCACCTAGTGCAG” was 20200 fluorescence intensity (a.u.); that for “TTTTGATTGATAAGTATAACCATGTATAAGCGAAACAATGCGGAGTCACCTAGTGCAG” was 64500 fluorescence intensity (a.u.). The value for “TGATGATTTGATTTGATTTGATTCAATCTCCAAATCGATCCGGAGTCACCTAGTGCAG” was 65100 fluorescence intensity (a.u.); that for “ATCTTTAATTTTGATATTTAATTTTAATCATTGGAAAGGGCGGAGTCACCTAGTGCAG” was 25000 fluorescence intensity (a.u.). For “CCGTGATTAGCGACATTGCTGTGTGCAACGTTTGTTCCTTCGGAGTCACCTAGTGCAG”, the binding signal is 37600 fluorescence intensity (a.u.). In the case of “CCATTTCTTGCTGATGATTGATGATGAACATTTCTAATAGCGGAGTCACCTAGTGCAG” it was 27400 fluorescence intensity (a.u.).

In the case of “CTATTAAATTGATTATATATGATTTGTAGTTTATAGTTGGCGGAGTCACCTAGTGCAG”, the binding signal is 65100 fluorescence intensity (a.u.). For “ATTGGTCCATTAGCACGTGATTAATTAAGTATTTGCTATTCGGAGTCACCTAGTGCAG”, the binding signal was 11200 fluorescence intensity (a.u.). As for “AATTAATCAGCCAATCACAATCTCTCAAACTACACGGACTCGGAGTCACCTAGTGCAG”, the binding signal was 35500 fluorescence intensity (a.u.).

In the case of “GATAGATTAATATATGATATATCTTTTCACAAACATACAACGGAGTCACCTAGTGCAG”, the binding signal is 10500 fluorescence intensity (a.u.).

Turning to “TCTGATTATTAATTATCACTTTATCAGTCTCCAACGTTTACGGAGTCACCTAGTGCAG”, the binding signal was 40900 fluorescence intensity (a.u.). In the case of “TTCAACCATAAATTGAATTGAATAGGACGGATGATGGTTACGGAGTCACCTAGTGCAG” it was 12700 fluorescence intensity (a.u.); in that of “GTCTTGTTCATAATAGACTGGACTCTTTGATTCCTGTGTGCGGAGTCACCTAGTGCAG”, 3330 fluorescence intensity (a.u.). On to “CAACCAATAAATTAGAACTCCATCTCGATCATGGTGTTATCGGAGTCACCTAGTGCAG”, for which the binding signal was 4370 fluorescence intensity (a.u.). Take “CTAGAAATTAGGTGATTAATTTATTAAACACAATATTGCCCGGAGTCACCTAGTGCAG”: the binding signal was 56900 fluorescence intensity (a.u.).

In the case of “GATTTAAACTGAAACGAACAGATTCTTTGTTCTTTGCATACGGAGTCACCTAGTGCAG”, the binding signal is 9800 fluorescence intensity (a.u.). As for “TTCTAATTAATCACGCGTTAATGGACCGCTCCGTTTTCCGCGGAGTCACCTAGTGCAG”, the binding signal is 42300 fluorescence intensity (a.u.). On to “TACGGCTAATTATGGACTAATTAGACTCAAAAGATTCATGCGGAGTCACCTAGTGCAG”, for which the binding signal was 53800 fluorescence intensity (a.u.). The value for “CATTGATGACACAAAATAGTAGCAACTAAACAAACCAGAACGGAGTCACCTAGTGCAG” was 6690 fluorescence intensity (a.u.); that for “TTGTTGTTATTTAATAAATTAGGAGATCAAATATGTTATTCGGAGTCACCTAGTGCAG” was 3300 fluorescence intensity (a.u.); that for “AATAACTGATAAAAGATATATGATTTTGGAGAAATGTGTGCGGAGTCACCTAGTGCAG” was 26100 fluorescence intensity (a.u.). Regarding “AGCCTAATTAATCCATAATTAACATATGTTTACTGTAGCACGGAGTCACCTAGTGCAG”, the binding signal is 53000 fluorescence intensity (a.u.). For “AGGTGTACATGATTGTTTGCTTCCTTGCTGCAGCTCGGCGCGGAGTCACCTAGTGCAG”, the binding signal is 14100 fluorescence intensity (a.u.). Take “GTATATTTAATAATAAATCAACTCGCAATGAGACAAAATGCGGAGTCACCTAGTGCAG”: the binding signal is 4570 fluorescence intensity (a.u.).

Regarding “ATGATTAGCAGCTGATTACTGTAGCATTACTGTAGCAAATCGGAGTCACCTAGTGCAG”, the binding signal is 45200 fluorescence intensity (a.u.).

For the sequence “AATCAACTAACTAATCATGGGATTAACCAAAACTAATTCTCGGAGTCACCTAGTGCAG”, the binding signal is 3800 fluorescence intensity (a.u.). For “TTGCCAATTATGATTGGAGATTTACAAGTAGACTTCAATACGGAGTCACCTAGTGCAG”, the binding signal was 18500 fluorescence intensity (a.u.).
